{
  "source": "paper PMC11024108",
  "experiment_in_all_cases": "cross-link between two proteins; cross-linking mass spectrometry",
  "key": {"[1]": {"target": "14-3-3 protein zeta/delta (UniProt P63104)"}, "[2]": {"target": "ATP synthase F(0) complex subunit 8 (UniProt P03928)", "sequence (P03928 whole entry, one chain of several)": "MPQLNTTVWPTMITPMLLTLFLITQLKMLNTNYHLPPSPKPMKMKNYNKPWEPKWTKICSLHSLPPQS"}, "[3]": {"target": "Trifunctional enzyme subunit alpha, mitochondrial (UniProt P40939)", "sequence (P40939 whole entry)": "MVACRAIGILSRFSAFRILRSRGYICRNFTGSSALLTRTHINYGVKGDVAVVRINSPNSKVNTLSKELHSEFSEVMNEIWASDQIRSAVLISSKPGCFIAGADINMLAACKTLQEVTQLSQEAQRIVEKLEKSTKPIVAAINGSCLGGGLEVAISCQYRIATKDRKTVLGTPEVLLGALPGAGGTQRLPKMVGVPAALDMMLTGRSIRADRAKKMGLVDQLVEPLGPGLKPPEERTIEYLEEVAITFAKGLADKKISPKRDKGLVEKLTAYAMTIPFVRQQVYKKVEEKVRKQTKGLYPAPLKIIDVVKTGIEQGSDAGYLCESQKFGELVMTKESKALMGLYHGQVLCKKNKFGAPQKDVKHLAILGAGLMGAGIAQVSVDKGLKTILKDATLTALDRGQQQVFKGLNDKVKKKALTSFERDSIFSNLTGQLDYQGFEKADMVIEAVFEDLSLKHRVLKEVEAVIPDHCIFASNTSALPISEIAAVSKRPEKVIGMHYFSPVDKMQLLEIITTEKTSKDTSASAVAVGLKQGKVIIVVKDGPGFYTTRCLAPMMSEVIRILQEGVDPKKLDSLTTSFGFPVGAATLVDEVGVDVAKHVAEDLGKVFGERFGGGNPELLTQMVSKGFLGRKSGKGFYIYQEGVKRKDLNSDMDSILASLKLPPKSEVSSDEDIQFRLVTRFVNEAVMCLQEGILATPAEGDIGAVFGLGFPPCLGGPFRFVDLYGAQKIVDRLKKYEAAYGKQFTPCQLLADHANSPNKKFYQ"}, "[4]": {"target": "Trifunctional enzyme subunit beta, mitochondrial (UniProt P55084)", "sequence (P55084 whole entry)": "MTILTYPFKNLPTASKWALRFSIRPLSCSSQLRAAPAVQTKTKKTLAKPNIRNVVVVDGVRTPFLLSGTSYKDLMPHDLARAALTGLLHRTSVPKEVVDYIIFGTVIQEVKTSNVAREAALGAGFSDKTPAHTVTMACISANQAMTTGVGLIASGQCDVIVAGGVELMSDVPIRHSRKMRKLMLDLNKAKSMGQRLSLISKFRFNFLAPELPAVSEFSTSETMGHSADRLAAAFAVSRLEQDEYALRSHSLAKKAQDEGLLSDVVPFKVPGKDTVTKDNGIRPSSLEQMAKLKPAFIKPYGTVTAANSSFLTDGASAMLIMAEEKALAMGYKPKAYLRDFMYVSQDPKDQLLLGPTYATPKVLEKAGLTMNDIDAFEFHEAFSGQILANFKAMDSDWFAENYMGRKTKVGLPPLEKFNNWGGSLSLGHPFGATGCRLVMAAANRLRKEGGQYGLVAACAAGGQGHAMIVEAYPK"}, "[5]": {"target": "14-3-3 protein zeta/delta (UniProt P63101)"}, "[6]": {"target": "AP-3 complex subunit mu-1 (UniProt Q9Y2T2)"}, "[7]": {"target": "AP-3 complex subunit beta-2 (UniProt Q9JME5)"}, "[8]": {"target": "AP-3 complex subunit sigma-1 (UniProt Q9DCR2)", "sequence (Q9DCR2 whole entry, one chain of several)": "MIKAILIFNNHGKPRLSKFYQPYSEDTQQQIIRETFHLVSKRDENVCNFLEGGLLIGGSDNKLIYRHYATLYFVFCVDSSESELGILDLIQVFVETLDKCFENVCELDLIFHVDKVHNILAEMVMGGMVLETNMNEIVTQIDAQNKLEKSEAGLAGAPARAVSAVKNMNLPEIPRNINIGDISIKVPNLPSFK"}, "[9]": {"target": "B-cell receptor-associated protein 31 (UniProt Q61335)"}, "Actin, cytoplasmic 1": {"target": "Actin, cytoplasmic 1 (UniProt P60710)"}, "Alpha-internexin": {"target": "Alpha-internexin (UniProt P46660)", "sequence (P46660 whole entry)": "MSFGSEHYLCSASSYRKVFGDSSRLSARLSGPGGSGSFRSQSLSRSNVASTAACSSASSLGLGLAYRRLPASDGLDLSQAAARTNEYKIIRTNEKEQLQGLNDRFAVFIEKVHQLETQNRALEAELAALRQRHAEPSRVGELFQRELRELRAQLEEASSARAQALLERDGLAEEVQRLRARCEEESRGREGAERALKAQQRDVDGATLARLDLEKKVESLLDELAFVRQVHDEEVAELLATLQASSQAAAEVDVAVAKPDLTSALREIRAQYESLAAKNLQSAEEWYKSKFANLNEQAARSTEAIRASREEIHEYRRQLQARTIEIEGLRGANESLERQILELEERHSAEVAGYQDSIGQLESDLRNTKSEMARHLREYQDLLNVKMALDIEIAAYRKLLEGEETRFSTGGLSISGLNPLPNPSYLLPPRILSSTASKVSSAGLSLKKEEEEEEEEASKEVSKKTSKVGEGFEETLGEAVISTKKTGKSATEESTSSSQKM"}, "[10]": {"target": "Neurofilament heavy polypeptide (UniProt P19246)"}, "[11]": {"target": "Neurofilament medium polypeptide (UniProt P08553)"}, "[12]": {"target": "ATPase inhibitor, mitochondrial (UniProt Q9UII2)", "sequence (Q9UII2 whole entry)": "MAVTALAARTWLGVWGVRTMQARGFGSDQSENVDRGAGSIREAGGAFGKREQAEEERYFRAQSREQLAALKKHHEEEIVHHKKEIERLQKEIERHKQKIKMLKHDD"}, "[13]": {"target": "Stress-70 protein, mitochondrial (UniProt P38646)"}, "[14]": {"target": "ATP-dependent 6-phosphofructokinase, platelet type (UniProt Q9WUA3)"}, "[15]": {"target": "ADP-ribosylation factor-like protein 8B (UniProt Q9NVJ2)", "sequence (Q9NVJ2 whole entry)": "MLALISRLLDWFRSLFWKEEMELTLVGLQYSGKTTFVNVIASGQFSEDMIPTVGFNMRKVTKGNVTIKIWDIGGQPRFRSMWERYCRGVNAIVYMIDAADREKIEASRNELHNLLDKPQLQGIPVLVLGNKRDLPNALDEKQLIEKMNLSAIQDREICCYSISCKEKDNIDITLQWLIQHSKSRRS"}, "[16]": {"target": "Adenylate kinase 2, mitochondrial (UniProt P54819)"}, "Cytochrome c": {"target": "Cytochrome c (UniProt P99999)", "sequence (P99999 whole entry)": "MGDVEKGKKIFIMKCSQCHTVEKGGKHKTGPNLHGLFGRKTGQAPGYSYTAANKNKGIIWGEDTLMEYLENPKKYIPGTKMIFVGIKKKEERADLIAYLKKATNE"}, "[17]": {"target": "Glycerol-3-phosphate dehydrogenase, mitochondrial (UniProt P43304)", "sequence (P43304 whole entry)": "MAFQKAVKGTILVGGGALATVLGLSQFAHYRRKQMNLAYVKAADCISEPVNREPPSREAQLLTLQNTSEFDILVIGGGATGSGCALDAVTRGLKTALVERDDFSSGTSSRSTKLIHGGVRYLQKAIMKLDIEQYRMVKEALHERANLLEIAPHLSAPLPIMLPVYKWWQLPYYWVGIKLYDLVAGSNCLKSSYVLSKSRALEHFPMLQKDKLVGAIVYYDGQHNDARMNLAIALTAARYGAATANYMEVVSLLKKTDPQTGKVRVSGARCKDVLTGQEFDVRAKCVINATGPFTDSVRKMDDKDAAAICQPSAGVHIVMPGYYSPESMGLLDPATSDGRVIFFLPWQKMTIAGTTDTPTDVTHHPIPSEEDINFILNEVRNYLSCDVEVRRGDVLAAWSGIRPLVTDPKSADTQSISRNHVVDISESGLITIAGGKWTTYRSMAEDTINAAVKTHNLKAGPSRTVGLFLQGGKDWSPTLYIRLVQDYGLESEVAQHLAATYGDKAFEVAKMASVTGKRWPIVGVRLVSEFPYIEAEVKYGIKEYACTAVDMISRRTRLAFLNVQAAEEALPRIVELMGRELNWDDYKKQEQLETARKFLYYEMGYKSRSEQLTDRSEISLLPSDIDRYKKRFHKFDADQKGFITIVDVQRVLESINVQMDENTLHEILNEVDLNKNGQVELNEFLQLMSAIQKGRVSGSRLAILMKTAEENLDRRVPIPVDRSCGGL"}, "Amphiphysin": {"target": "Amphiphysin (UniProt Q7TQF7)", "sequence (Q7TQF7 whole entry)": "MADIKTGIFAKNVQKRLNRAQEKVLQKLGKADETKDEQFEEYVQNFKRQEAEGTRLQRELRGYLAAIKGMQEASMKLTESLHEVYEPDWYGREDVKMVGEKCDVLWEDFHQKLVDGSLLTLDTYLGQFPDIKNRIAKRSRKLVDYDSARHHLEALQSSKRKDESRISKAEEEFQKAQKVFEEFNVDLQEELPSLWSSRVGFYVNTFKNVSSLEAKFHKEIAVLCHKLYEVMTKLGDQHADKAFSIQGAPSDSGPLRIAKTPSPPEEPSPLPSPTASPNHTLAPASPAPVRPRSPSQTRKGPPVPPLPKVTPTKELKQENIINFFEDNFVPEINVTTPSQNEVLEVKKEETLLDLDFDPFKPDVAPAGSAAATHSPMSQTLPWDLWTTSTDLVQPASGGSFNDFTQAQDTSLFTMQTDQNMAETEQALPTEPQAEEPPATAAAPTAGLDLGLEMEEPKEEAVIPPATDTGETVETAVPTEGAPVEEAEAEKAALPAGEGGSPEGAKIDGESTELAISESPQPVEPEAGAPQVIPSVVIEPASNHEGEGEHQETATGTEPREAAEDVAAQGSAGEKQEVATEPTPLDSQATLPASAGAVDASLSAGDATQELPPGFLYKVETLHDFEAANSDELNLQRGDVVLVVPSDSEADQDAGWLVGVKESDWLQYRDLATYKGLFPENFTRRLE"}, "[18]": {"target": "AP-2 complex subunit beta (UniProt Q9DBG3)"}, "[19]": {"target": "2-oxoglutarate dehydrogenase-like, mitochondrial (UniProt Q9ULD0)", "sequence (Q9ULD0 whole entry)": "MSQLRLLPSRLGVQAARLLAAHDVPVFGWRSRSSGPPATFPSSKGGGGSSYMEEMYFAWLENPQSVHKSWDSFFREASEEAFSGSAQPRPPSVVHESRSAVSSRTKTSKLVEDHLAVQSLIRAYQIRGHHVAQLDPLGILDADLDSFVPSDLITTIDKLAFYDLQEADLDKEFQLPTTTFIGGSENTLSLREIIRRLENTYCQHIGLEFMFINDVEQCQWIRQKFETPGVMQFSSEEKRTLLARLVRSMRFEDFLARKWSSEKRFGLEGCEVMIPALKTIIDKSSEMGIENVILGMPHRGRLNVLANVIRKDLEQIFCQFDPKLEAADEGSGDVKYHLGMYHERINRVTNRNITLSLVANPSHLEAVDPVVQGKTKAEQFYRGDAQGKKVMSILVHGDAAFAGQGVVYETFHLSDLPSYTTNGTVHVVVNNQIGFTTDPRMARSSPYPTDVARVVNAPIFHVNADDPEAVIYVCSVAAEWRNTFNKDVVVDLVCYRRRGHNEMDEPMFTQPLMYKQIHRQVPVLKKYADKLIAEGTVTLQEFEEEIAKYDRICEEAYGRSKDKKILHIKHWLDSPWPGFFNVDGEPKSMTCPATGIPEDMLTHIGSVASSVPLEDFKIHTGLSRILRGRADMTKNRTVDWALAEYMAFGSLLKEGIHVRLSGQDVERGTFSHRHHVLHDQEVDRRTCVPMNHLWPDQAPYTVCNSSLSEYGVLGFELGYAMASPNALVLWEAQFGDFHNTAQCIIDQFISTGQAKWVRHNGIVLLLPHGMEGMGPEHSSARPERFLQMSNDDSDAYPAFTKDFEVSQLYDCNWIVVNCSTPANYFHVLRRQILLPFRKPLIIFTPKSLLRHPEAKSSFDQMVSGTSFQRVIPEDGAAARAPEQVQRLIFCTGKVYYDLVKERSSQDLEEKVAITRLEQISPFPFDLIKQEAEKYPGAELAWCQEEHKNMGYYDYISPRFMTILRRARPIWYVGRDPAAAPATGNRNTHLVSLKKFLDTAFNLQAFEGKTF"}, "[20]": {"target": "ATP synthase F(1) complex subunit alpha, mitochondrial (UniProt P25705)"}},
  "data": [
    {"substance": "14-3-3 protein gamma, P61981", "values": [
      {"measurement": "listed as a hit", "setting": "[1]", "value": "yes"}
    ]},
    {"substance": "ATP synthase peripheral stalk subunit d, mitochondrial, O75947", "values": [
      {"measurement": "listed as a hit", "setting": "[2]", "value": "yes"},
      {"measurement": "listed as a hit", "setting": "[3]", "value": "yes"},
      {"measurement": "listed as a hit", "setting": "[4]", "value": "yes"}
    ]},
    {"substance": "14-3-3 protein epsilon, P62259", "values": [
      {"measurement": "listed as a hit", "setting": "[5]", "value": "yes"}
    ]},
    {"substance": "AP-3 complex subunit beta-1, O00203", "values": [
      {"measurement": "listed as a hit", "setting": "[6]", "value": "yes"}
    ]},
    {"substance": "AP-3 complex subunit delta-1, O54774", "values": [
      {"measurement": "listed as a hit", "setting": "[7]", "value": "yes"},
      {"measurement": "listed as a hit", "setting": "[8]", "value": "yes"}
    ]},
    {"substance": "B-cell receptor-associated protein 29, Q61334", "values": [
      {"measurement": "listed as a hit", "setting": "[9]", "value": "yes"}
    ]},
    {"substance": "WD repeat-containing protein 1, O88342", "values": [
      {"measurement": "listed as a hit", "setting": "Actin, cytoplasmic 1", "value": "yes"}
    ]},
    {"substance": "Neurofilament light polypeptide, P08551", "values": [
      {"measurement": "listed as a hit", "setting": "Alpha-internexin", "value": "yes"},
      {"measurement": "listed as a hit", "setting": "[10]", "value": "yes"},
      {"measurement": "listed as a hit", "setting": "[11]", "value": "yes"}
    ]},
    {"substance": "ATP synthase F(1) complex subunit gamma, mitochondrial, P36542", "values": [
      {"measurement": "listed as a hit", "setting": "[12]", "value": "yes"},
      {"measurement": "listed as a hit", "setting": "[13]", "value": "yes"}
    ]},
    {"substance": "ATP-dependent 6-phosphofructokinase, muscle type, P47857", "values": [
      {"measurement": "listed as a hit", "setting": "[14]", "value": "yes"}
    ]},
    {"substance": "AP-2 complex subunit mu, Q96CW1", "values": [
      {"measurement": "listed as a hit", "setting": "[15]", "value": "yes"}
    ]},
    {"substance": "Adenylyl cyclase-associated protein 1, P40124", "values": [
      {"measurement": "listed as a hit", "setting": "Actin, cytoplasmic 1", "value": "yes"}
    ]},
    {"substance": "Prohibitin 1, P35232", "values": [
      {"measurement": "listed as a hit", "setting": "[16]", "value": "yes"},
      {"measurement": "listed as a hit", "setting": "Cytochrome c", "value": "yes"},
      {"measurement": "listed as a hit", "setting": "[17]", "value": "yes"}
    ]},
    {"substance": "Myc box-dependent-interacting protein 1, O08539", "values": [
      {"measurement": "listed as a hit", "setting": "Amphiphysin", "value": "yes"}
    ]},
    {"substance": "Neurofilament heavy polypeptide, P19246", "values": [
      {"measurement": "listed as a hit", "setting": "Alpha-internexin", "value": "yes"}
    ]},
    {"substance": "Adaptin ear-binding coat-associated protein 1, Q9CR95", "values": [
      {"measurement": "listed as a hit", "setting": "[18]", "value": "yes"}
    ]},
    {"substance": "2-oxoglutarate dehydrogenase complex component E1, Q02218", "values": [
      {"measurement": "listed as a hit", "setting": "[19]", "value": "yes"}
    ]},
    {"substance": "ATP synthase peripheral stalk subunit b, mitochondrial, P24539", "values": [
      {"measurement": "listed as a hit", "setting": "[20]", "value": "yes"}
    ]}
  ]
}
